# Sampled rows, rich in hits. Any-hit rate of the full collection: about 1.6%.
# GRK2 aptamer HTS – blocks RNA aptamer binding to human GRK2. P25098. bead flow cytometry, FAM-aptamer displacement from GRK2. inhibition of aptamer binding, % at 10 µM. 330,000 tested, 0.59% active;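 active means inhibition of aptamer binding above 40%, roughly 3 SD of noise, on plates passing a quality check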;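 further: median bead fluorescence of bound FAM aptamer so fluorescent compounds give negative values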
# JMJD2C inh – blocks human GASC-1 demethylase activity; GST-JMJD2C(1-420) H3K9me3 demethylation, DELFIA europium; 330,000 tested, 0.069% active; inhibition, % at 2.35 µM; AID 2099; Q9H3R0;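 active means more than half of a compound's replicate wells show inhibition beyond 50%, single wells judged on their own value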;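 further: signal counts dimethyl H3K9 product captured on neutravidin plate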
# Pemphigus Ab inh – inhibitors of pemphigus antibody binding to human desmoglein-3; AID 588358; binding (percent of control), % at 10 µM; DSG3-coupled beads, scFv-anti-DSG3-GFP binding, flow cytometry; stronger effect = lower value; 310,000 tested, 0.48% active; P32926;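 active means binding more than 3 SD below its plate's average and above zero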;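 further: hits lower antibody fragment binding to DSG3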
# PREPL inh – inhibitors of human prolyl oligopeptidase-like enzyme PREPL. recombinant PREPL, fluorescence polarization activity-based probe. 320,000 tested, 0.68% active. inhibition, % at 5.96 µM; in the data active means inhibition above about 43%
# VLA-4 inh – inhibition in a human VLA-4 binding assay; 330,000 tested, 0.2% active; inhibition, % (about 7 µM as worked out from the volumes in the protocol); VLA-4 expressing cells, ligand binding flow cytometry; P13612; in the data active means inhibition above about 50%
# Numbers stand for hits; 0 = inactive; ? = inconclusive; - = no result shown.
SMILES,GRK2 aptamer HTS,JMJD2C inh,Pemphigus Ab inh,PREPL inh,VLA-4 inh
COc1ccc(/C=N\NC(=O)c2ccc(Cn3cc(Br)c([N+](=O)[O-])n3)o2)c(OC)c1C,0,0,65,0,0
Cc1n[nH]c(=S)n(NC(=O)/C=C/C(=O)Nn2c(=S)[nH]nc(C)c2=O)c1=O,-,0,36,-,-
Cc1c(O)cc2c(c1O)C(=O)CC(c1ccc(O)cc1)O2 (stereo not drawn),0,0,77,0,0
Cc1cccc(N2CCN(C(=O)C3CCN(S(=O)(=O)c4c(C)noc4C)CC3)CC2C)c1 (stereo not drawn),0,0,46,0,0
O=C(NCc1cccnc1)c1cccc(Cl)c1,0,0,0,0,0
CN(c1ccccc1C(=O)NC1CC2CCC1C2)S(=O)(=O)c1ccccc1 (stereo not drawn),0,0,38,0,0
C=C1[C@@H](O)[C@@H]2O[C@]3(CC[C@H](/C=C/[C@@H](C)[C@@H]4CC(C)=CC5(O[C@H](C[C@@](C)(O)C(=O)OC)CC[C@H]5O)O4)O3)CC[C@H]2O[C@@H]1[C@@H](O)C[C@H](C)[C@H]1OC2(CCCCO2)CC[C@H]1C (stereo partly drawn),0,0,-,0,0
Cn1nnc2sc3c(c2c1=O)CCCC3,0,0,79,0,0
COc1ccccc1CNC(=O)c1c(N)n(CCCN2CCOCC2)c2nc3ccccc3nc12,-,0,0,-,-
CC(C)Cc1cc(C(=O)Nc2cc(Cl)ccc2Cl)no1,0,0,-39,0,0
COc1ccccc1-n1cnc2c(c1=O)c1nc3ccccc3nc1n2-c1ccc(C)c(C)c1,-,0,35,-,-
Cc1ccc(NC(=O)NC2CCCN2S(=O)(=O)c2ccc(Cl)cc2)cc1 (stereo not drawn),0,0,0,0,0
CC(C)c1ccc(NC(=O)CN2C(=O)COc3ccc(S(=O)(=O)N4CCOCC4)cc32)cc1,0,0,74,0,0
O=c1cc(-c2ccccc2)oc2cc(O)c(O)c(O)c12,0,-,0,0,0
CCN(CC)c1ccc(C(=O)OCc2cc(=O)oc3cc(O)ccc23)cc1,0,0,86,0,0
CSc1sc(C(=O)N(C)C)c2c1S(=O)(=O)N(C)c1ccccc1-2,0,0,0,0,0
COc1cc2c(cc1OC)C(C)N(C(=O)Cn1ncc3c1-c1ccccc1OC3)CC2 (stereo not drawn),0,0,89,0,0
CCN(CC)CCN(C(=O)CCS(=O)(=O)c1ccccc1)c1nc2c(C)cc(C)cc2s1,0,0,?,0,0
Cc1ccc2c(c1)C(=O)N1[C@H]3c4ccccc4OC[C@@H]3[C@H](c3ccccc3)[C@]1(C)C(=O)N2,93,0,0,0,0
Cc1ccc(-n2nc(-c3ccco3)cc2C(=O)O)c(C)c1,-,0,60,-,-
CCOc1ccc(N(CC(=O)NCCSCc2ccco2)S(=O)(=O)c2ccc(C)cc2)cc1,0,0,81,0,0
O=C(O)c1ccc2c3c(cccc13)C(=O)N(c1cccc3ccccc13)C2=O,0,0,0,0,0
CCOC(=O)c1ccc(-c2ccc(/C=N/NC(=O)c3cncc(Br)c3)o2)cc1,0,0,75,0,0
COc1ccc(-c2nn(-c3ccccc3)cc2/C=C2/SC(=S)N(Cc3ccco3)C2=O)c(C)c1,0,0,87,0,0
O=C(NCCCN1CCOCC1)c1cc2nc(-c3ccco3)cc(C(F)(F)F)n2n1,0,0,33,0,0
SMILES,GRK2 aptamer HTS,JMJD2C inh,Pemphigus Ab inh,PREPL inh,VLA-4 inh
O=C(Cn1cc[n+](CC(=O)c2ccccc2)c1)c1ccccc1,0,0,0,0,0
Nc1ccc(S(=O)(=O)Nc2ncccn2)cc1,0,0,0,0,0
C=CCn1c(SCC(=O)N2CCCCC2)nnc1-c1ccncc1,0,0,0,0,0
Cc1ccc(-c2nc(Nc3ccc(N4CCOCC4)cc3)c3ccccc3n2)cc1,0,0,0,46,0
COc1ccc(S(=O)(=O)Nc2ccc(Cc3ccncc3)cc2)cc1OC,0,0,40,0,0
O=C(COc1ccc(Cl)cc1)NCCNc1ccc([N+](=O)[O-])cc1,0,0,72,0,0
COc1ccccc1CN1CC(C(=O)NCc2ncccc2C)CCC1=O (stereo not drawn),0,0,0,0,0
O=C(Cn1c(=O)oc2ccccc21)N1CCOCC1,0,0,0,0,0
Cc1ccc(C(=O)N2C(CC(=O)Nc3ccc(Cl)cc3)C(=O)NC3CCCCC32)cc1 (stereo not drawn),0,0,0,0,0
O=C1C=CC(=O)N1Cc1ccccc1,0,0,0,0,54
C/C=C\C=C/C(=O)Nc1cccc(C2=NOC3(C2)C[C@@H](C(N)=O)N(C(=O)C2(C)CC2)C3)c1 (stereo partly drawn),0,0,91,0,0
O=C(CSc1ccsc1[N+](=O)[O-])Nc1cc(F)ccc1F,-,0,54,-,-
COc1cc(CN2CCC(C(=O)N3CCN(c4ccccc4F)CC3)CC2)cc(OC)c1OC,0,0,0,0,0
CCCCn1c(N)c(N(Cc2ccccc2OC)C(=O)CN2C(=O)NC(C)(c3ccccc3)C2=O)c(=O)[nH]c1=O (stereo not drawn),0,0,0,0,0
Cc1ccc(C(=O)CNc2ccc(C)c(Cl)c2)cc1,0,0,-6.7,0,0
CC(=O)c1c(N)c(C#N)c(C)n1-c1ccc(Br)cc1,0,0,0,0,0
COc1ccc(S(=O)(=O)N(C)C2(C)CCS(=O)(=O)C2)cc1OC (stereo not drawn),0,0,0,0,0
Oc1ccc2cc(Br)ccc2c1CN1CCCC1,0,0,0,0,0
Cc1ccccc1Cn1cc(CCC(=O)N2CCOCC2)c2ccccc21,0,0,0,0,0
COc1ccc(C(=O)Oc2ccc(/C=N/NC(=O)Cc3ccc([N+](=O)[O-])cc3)cc2)cc1,85,?,0,0,0
COc1ccccc1CC(=O)Nc1ncc(C)s1,0,0,0,0,0
C(=N\Nc1nc2ccccc2s1)/c1ccccn1,0,0,0,0,0
CC1(C)Cc2c(c(N3CCCC3)nc3sc4c(N5CCN(CCO)CC5)ncnc4c23)CO1,0,0,0,48,0
Cc1c(NC(=O)c2cc(-c3ccc(F)cc3)nc3ccccc23)c(=O)n(-c2ccccc2)n1C,0,0,67,0,0
CC1=[N+](C)c2c(ccc3cccnc23)C1(C)C,-,-,79,-,-
O=C(Nc1ccccc1C(=O)N1CCOCC1)c1ccc(F)cc1,0,0,-,0,0
Cc1sc2nc(CN3CCOCC3)nc(NS(=O)(=O)c3cc(Cl)ccc3Cl)c2c1C,0,56,0,0,0
O=C(CCCN1C(=O)NC2(CCCC2)C1=O)Nc1cccc(S(=O)(=O)N2CCOCC2)c1,-,-,0,-,-
O=C(CCN1CCN(c2ccccc2)CC1)N/N=C/c1ccc(O)c(O)c1O,-,0,80,-,-
COc1ccccc1N=CC1=C(O)CC(c2ccccc2)CC1=O (stereo not drawn),0,0,0,0,0

# Bioassay records (PubChem BioAssay)
